Screens from PubChem BioAssay.
POLK inh: blocks human DNA polymerase kappa activity. Potency, µM (titrated, usually from 107 µM), inactives show at the top dose activity, negative = inhibition, most hits filed as inhibitors. purified Pol kappa, fluorescent DNA synthesis assay, 10 min. actives 0.53% (n = 400,000); note: potency is the fitted concentration of half-maximal effect; % is set by controls: 0 for no effect and ±100 for the full control effect
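Readout: fluorescence, taken kinetically at 0 and 10 min. Conditions: 10 nM Pol kappa, 15 min RT compound preincubation, 50 nM substrate final. Controls: enzyme-free buffer wells.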
WRN helicase inh: WRN helicase (human) inhibition | Q14191 | WRN helicase unwinding, fluorescent forked duplex, kinetic | Potency, µM (series often up to 114 µM), without a hit: at the highest dose activity change, negative = inhibition, most hits filed as inhibitors | actives 0.46% (n = 360,000) | AID 651768; note: potency is the fitted concentration of half-maximal effect; % is set by controls: 0 for no effect and ±100 for the full control effect; nearly all actives have a fitted effect of over 55% in size
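Kinetic red-fluorescence monitoring (525/598 nm) tracks WRN helicase activity after 100 nM fluorophore-quencher forked duplex and 2 mM ATP are added to 20 nM enzyme pretreated 15 min at room temperature with compound.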
Pol beta inh: blocks human DNA polymerase beta activity; Pol beta primer extension/strand displacement, fluorescence kinetic; Potency, µM (highest dose often 114 µM), for the others: at the top dose activity change, negative = inhibition, actives largely listed as inhibitors; actives 1.3% (n = 340,000); AID 485314; note: potency is the fitted concentration of half-maximal effect; % is set by controls: 0 for no effect and ±100 for the full control effect
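Pol beta (10 nM) and compounds were preincubated 15 min at room temperature, then 50 nM substrate (final) started primer extension/strand displacement. Reads were taken at 0 and 10 min; concentration-response data were fitted to a four-parameter Hill equation.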
Pol iota inh: inhibitors of human DNA polymerase iota. actives 1% (n = 390,000). Pol iota fluorescent replication assay, 10 min. Potency, µM (series often up to 115 µM), for the others: at the top dose activity, negative = inhibition, hits mostly inhibitors. Q9UNA4; note: potency is the fitted concentration of half-maximal effect
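Pol iota at 10 nM preincubated 15 min with compounds at room temperature; reaction started with fluorescent substrate, 50 nM final. Fluorescence read kinetically at 0 and 10 min; buffer-only wells as negative control.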
PI5P4K alpha inh: inhibitors of human PI5P4K alpha. P48426. PI5P4Kalpha enzyme, ADP-Glo luminescence, 60 min; active compounds read low. max response, %. actives 1.2% (n = 330,000); active = max response of -50% or lower; inconclusive = between -30% and -50%; inactive = -30% or higher; note: value at the top dose of about 77 µM; % is set by controls: 0 for no effect and ±100 for the full control effect
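PI5P4Kalpha ADP-Glo assay; 5 microM ATP final; 60 min RT reaction; HEPES pH 7.4/EGTA/CHAPS, 5% DMSO; controls lacking substrate or enzyme; luminescent end-point.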
POLH inh: inhibitors of human DNA polymerase eta; AID 588591; Potency, µM (doses to about 114 µM), without a hit: at the highest dose activity change, negative = inhibition, actives largely listed as inhibitors; actives 1.2% (n = 390,000); recombinant Pol eta, fluorescent DNA replication assay; Q9Y253; note: potency is the fitted concentration of half-maximal effect; % is set by controls: 0 for no effect and ±100 for the full control effect
Target sequence (Q9Y253 whole entry, looked up): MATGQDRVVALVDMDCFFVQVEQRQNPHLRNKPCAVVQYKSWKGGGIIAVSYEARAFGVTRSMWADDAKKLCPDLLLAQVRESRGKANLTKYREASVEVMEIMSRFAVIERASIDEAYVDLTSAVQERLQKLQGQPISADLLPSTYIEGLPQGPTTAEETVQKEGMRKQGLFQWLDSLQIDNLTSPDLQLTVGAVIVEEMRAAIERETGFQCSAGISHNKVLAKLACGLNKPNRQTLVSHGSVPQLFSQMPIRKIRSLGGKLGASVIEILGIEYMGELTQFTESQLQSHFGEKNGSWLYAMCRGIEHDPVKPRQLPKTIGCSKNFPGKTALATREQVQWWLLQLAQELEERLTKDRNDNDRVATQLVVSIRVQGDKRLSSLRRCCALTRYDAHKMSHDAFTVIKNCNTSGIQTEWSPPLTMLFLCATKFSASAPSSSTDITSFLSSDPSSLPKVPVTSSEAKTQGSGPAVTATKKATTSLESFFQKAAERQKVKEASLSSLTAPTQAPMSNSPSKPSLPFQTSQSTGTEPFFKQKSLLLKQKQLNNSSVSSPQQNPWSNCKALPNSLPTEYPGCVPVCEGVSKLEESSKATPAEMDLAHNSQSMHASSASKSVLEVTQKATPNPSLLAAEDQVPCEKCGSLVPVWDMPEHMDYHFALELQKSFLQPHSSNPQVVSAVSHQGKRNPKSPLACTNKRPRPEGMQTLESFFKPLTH
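Pol eta (10 nM) was preincubated with compounds for 15 min at room temperature, after which fluorescent replication substrate (50 nM final) was added to start the reaction. Fluorescence was read kinetically at 0 and 10 min.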
Active calls of the source: *; u = inconclusive; x = no result given; ! = a repeat was not active; [ ] = dose if it differs, or a comment. An excerpt weighted towards active compounds, which were near 2.8% of everything screened. Unless noted, calls come from the whole dose curve; as a rule, active = well fitted curve in the direction sought with a large enough effect; inconclusive = small, poorly fitted or top-dose-only effect, or another doubt; inactive = no such curve, though single readings can be large; an effect the other way counts as inactive or inconclusive.

SMILES	POLK inh	WRN helicase inh	Pol beta inh	Pol iota inh	PI5P4K alpha inh	POLH inh
O=c1cc(CSc2nnc(COc3ccccc3Cl)o2)nc2sccn12	-1%	-2%	35µM*	-8%	x	11%
COc1ccc(NC(=O)CSc2nc(O)cc(=O)n2-c2ccccc2)cc1	-22%	3%[11.6 µM]	u	79µM*	-6	-9%
CS(=O)(=O)N1CCC(C(=O)NCc2ccco2)CC1	-7%	-3%[11.6 µM]	4%	50µM*	x	u
O=c1c(-c2cc(F)cc(F)c2)nc2cnc(N3CCNCC3)nc2n1Cc1cccs1	28µM*	x	x	x	x	x
CCN(CC)C(=O)C(C)OC(=O)COc1ccc(Cl)cc1C (stereo unspecified)	-18%	-6%	-28%	3%	8	4%
CCOc1ccc(CCNC(=O)c2ccc3c(=O)[nH]c4c(C(=O)NC(C)C)sc(=S)n4c3c2)cc1	-10%	-5%	-26%	-9%	-1	-17%
Cc1ccc(NC(=O)CCC(=O)N2CCSc3ccccc32)cc1Cl	-1%	x	-1%	17%	x	u
CCCCCC(=O)NNC(=O)c1ccc(-c2ccccc2)cc1	-29%	-8%	40µM*	u	x	-4%
Cc1ccc(C)c2c1NC(C(=O)O)C1CC=CC21 (stereo unspecified)	3.2µM*	x	x	11µM*	x	x
Cc1cc(NC(=O)n2ncc3c(C)cccc32)ccc1Br	0%	x	8%	28%	x	-18%
O=[N+]([O-])c1ccc2c(c1N1CCCCC1)=NC1(CCCCC1)[N+]=2[O-]	-6%	-16%	-20%	40%	-53*	-18%
O=C1NC(=S)N/C1=C/C=C/c1ccccc1	6%	-4%	-9%	-13%	6	-8%
Cc1cc(=O)oc(C)c1C(=O)NNC(=O)C1(C)CC1Br (stereo unspecified)	-10%	-2%	-4%	3%[58.9 µM]	1	-4%
Oc1cc(NCCc2cccnc2)cc2cccnc12	-27%	x	x	35µM*	x	-5%
CC(=O)c1ccc(-n2c(-c3cc(-c4ccco4)[nH]n3)n[nH]c2=S)cc1	-1%	u	1%	-10%	-57*	u
CC1(C)CC(=O)C=C(Nc2ccc(C(=O)O)cc2)C1	-4%	-4%	13%	4%	-6	7%
CCN(CC)c1cc(C)c(/C=C/c2ccnc3ccccc23)cc1C	-9%	x	x	6%	x	x
Cc1ccc(NC(=O)CN2C(=O)CCc3ccccc32)cc1C	-39%	x	22µM*	u	x	0%
CCOC(=O)Cc1csc(NC(=O)c2sc3nc4c(C)cc(C)cc4cc3c2N)n1	-20%	-8%[11.6 µM]	32µM*	50µM*	x	u
CC(C)(O)c1[nH]c2cc(F)ccc2c1C(C)(C)O	-6%	2%	28%	38%	9	-2%
O=C(CSc1nnc(SCc2ccccc2Cl)s1)N/N=C/c1c[nH]c2ccccc12	-7%	-34%	4%	7%	-6	u
Cc1cccc(NC(=O)Cn2cc(C(=O)c3ccco3)c3ccccc32)c1C	-39%	x	u	u	x	79µM*
CCc1ccccc1NS(=O)(=O)c1ccc2[nH]cc(C(=O)NC3CCCC3)c(=O)c2c1	-22%	-20%	u	u	1	u
O=C(COc1ccc(Cl)cc1Cl)Nc1ccc(C(=O)Nc2ccccc2C(=O)O)cc1	-33%	-29%	32µM*	u	-57*	8%
CCc1ccc(Nc2n[n+](-c3ccccc3)c(-c3ccc(N(CC)CC)cc3)s2)cc1	5%	-6%	4%	u	-59*	-10%
SMILES	POLK inh	WRN helicase inh	Pol beta inh	Pol iota inh	PI5P4K alpha inh	POLH inh
CC(=O)Nc1ccc(S(=O)(=O)NCCC(=O)OCC(=O)N2CCN(C(=O)c3ccco3)CC2)cc1	-32%	u	45µM*	45µM*	-16	u
O=C(O)c1cc2cc(Cl)cc(Cl)c2oc1=O	u	-34%	79µM*	u	u	u
O=C1ON=C(c2ccccc2)/C1=C/c1ccc(OS(=O)(=O)c2ccccc2)cc1	-29%	u	-9%	-3%	-69*	u
CN1CCC(N2CCN(C3CN(C4CCCC4)S(=O)(=O)C3)CC2)CC1 (stereo unspecified)	x	-4%	x	x	0	x
CCOc1ccccc1-n1c(SCC(=O)N2CCOCC2)nc2ccccc2c1=O	-9%	3%	29%	49%	0	-5%
COc1ccc(/C=C2/SC(=S)N(NS(=O)(=O)c3ccccc3)C2=O)cc1	-16%	u	3%	76%	u	89µM*
C[C@H](CO)N1C[C@H](C)[C@@H](CN(C)S(C)(=O)=O)Oc2ccc(NC(=O)NC3CCCCC3)cc2C1=O	2%	-9%	x	17%	9	-19%
O=C(CSc1nc(-c2ccco2)nc2cc(=O)[nH]n12)Nc1ccc(F)cc1	-17%	x	40µM*	u	x	2%
CC(=O)c1ccc(NC(=O)CCCSc2nc(-c3ccco3)cc(C(F)(F)F)n2)cc1	0%	x	-2%	2%	x	-16%
O=C(CSc1ccccc1F)NC(=O)NCc1ccco1	-24%	4%[11.6 µM]	10µM*	u	u	u
Cc1cc(C)cc(NS(=O)(=O)c2ccc3[nH]cc(C(=O)N4CCCCCC4)c(=O)c3c2)c1	-14%	x	19%	-13%	x	-5%
CCc1ccc(OCC(=O)NNC(=O)Cc2cccs2)cc1	-18%	-1%[11.6 µM]	20µM*	58%	u	u
NCCCC[C@H]1NC(=O)[C@H](CCC(=O)O)NC(=O)c2cc([N+](=O)[O-])cc(I)c2OCC[C@@H](C(N)=O)NC1=O	3.5µM*	10µM*	-9%	8.9µM*	u	-98%
CO[C@]1(NC(=O)[C@H](C(=O)O)c2ccc(O)cc2)C(=O)N2C(C(=O)O)=C(CSc3nnnn3C)CO[C@H]21	-14%[12 µM]	x	x	x	x	x
N=C1/C(=C\c2ccc(SCc3ccccc3)o2)C(=O)N=C2SC(CC(=O)N3CCOCC3)=NN12	u	-13%	u	10µM*	-28	56µM*
CCc1ccc(C(C(=O)NC2CCCCC2)N(C(=O)c2csnn2)C2CC2)cc1 (stereo unspecified)	2%	7%	29%	32%	-5	-9%
Cc1ccc(O)c(Nc2nc3ccccc3c3nncn23)c1	8%	x	4%	-18%	x	-7%
CN(C)c1ccc(C(=O)/C=C/c2cccnc2)cc1	2%	-3%	1%	-26%	-3	7%
COc1ccc(CNC(=O)c2ccc(Cn3c(=O)c4cccn4c4cccnc43)cc2)c(OC)c1	-8%	x	4%	9%	x	-12%
CC1CCc2c(sc(NC(=O)c3cccn3C)c2C(N)=O)C1 (stereo unspecified)	-22%	-6%[11.6 µM]	x	u	u	32µM*
C=C1C=C(C)n2ncc(C(=O)N(CCc3ccccc3)Cc3ccccc3)c2N1	14%	x	x	40%	x	x
CCSc1nc(-c2ccc(Cl)cc2)nc2c1Cc1c(CO)cnc(C)c1O2	-5%	x	-15%	16%	x	5%
